From PubChem BioAssay (NCATS) come the findings set out here.

Assay [1] in a line: qHTS of pediatric cancer cell lines to identify multiple opportunities for drug repurposing: Primary screen for OHS-50 cells (AID 1347103). Further: nearly all actives have a fitted effect of over 40% in size.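 On activity change, negative = cytotoxic: plate controls were DMSO neutral control for no effect and bortezomib positive control for full effect.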 The procedure, abridged:
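Cells (500-1,000/well) rested 5 h, then received compounds for 48 h; metabolically active cells were measured by CellTiter-Glo luminescence. Final concentrations spanned up to 46 µM (MIPE, 11-point) or 0.59 nM-46 µM (NPC, 8-point) in primary screens, 11-point in follow-ups.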
(In general: In qHTS, concentration-response curves come from the screen itself.)

A short description of assay [2]: qHTS of pediatric cancer cell lines to identify multiple opportunities for drug repurposing: Primary screen for RD cells (AID 1347104). Further: nearly all actives have a fitted effect of over 55% in size.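 On activity change, negative = cytotoxic: plate controls were DMSO for no effect and bortezomib for full effect.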 In short, it runs like this:
(§1)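 Phenotypic viability qHTS, 48 h compound exposure, CellTiter-Glo luminescence read-out; multi-concentration dosing so that potency and efficacy derive directly from the primary screen's curves.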

Assay [3] can be described thus: qHTS of pediatric cancer cell lines to identify multiple opportunities for drug repurposing: Primary screen for MG 63 (6-TG R) cells (AID 1347105). Further: nearly all actives have a fitted effect of over 50% in size. On activity change, negative = cytotoxic: on the % scale 0 is the no-effect control and ±100 the full control effect. In short, it runs like this: as §1
Assay [4] can be described thus: qHTS of pediatric cancer cell lines to identify multiple opportunities for drug repurposing: Primary screen for control Hh wild type fibroblast cells (AID 1347106). Further: nearly all actives have a fitted effect of over 55% in size.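 On activity change, negative = cytotoxic: series mostly up to about 46 µM; on the % scale 0 is the no-effect control and ±100 the full control effect; a drop in luminescence marks cytotoxicity and a rise apparent proliferation.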 In short, it runs like this:
(§2)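 Cells (500-1,000/well) in growth media were settled 5 h at 37 degrees C, then given compounds for 48 h. Viability was read as CellTiter-Glo luminescence. Primary runs used MIPE at 11 points (0.78 nM-46 µM) and NPC at 8 points (0.59 nM-46 µM); follow-ups used 11 points.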

Assay [5] is described as follows: qHTS of pediatric cancer cell lines to identify multiple opportunities for drug repurposing: Confirmatory screen for NB1643 cells (AID 1347109). Further: nearly all actives have a fitted effect of over 45% in size. The procedure, abridged: as §2
The nature of assay [6]: qHTS of pediatric cancer cell lines to identify multiple opportunities for drug repurposing: Confirmatory screen for SK-N-MC cells (AID 1347111).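 Further: cells exposed to compound for 48 h before the readout; nearly all actives have a fitted effect of over 70% in size.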 Conditions: SK-N-MC cell viability. An excerpt: (§3) Drug repurposing or repositioning has been offered as a strategy for drug development in oncology programs. This approach has special potential for childhood cancers and other rare or orphan diseases, where the expected return on new drug development has been a disincentive to pharmaceuticals.
(§4) In this project we exploit the poly-pharmacology of drugs to discover new indications via phenotypic screening of a panel of 19 well-characterized cell lines derived from solid tumors seen in children and adolescents. The goal is to identify approved drugs with previously unrecognized anticancer properties that has the potential to reveal new mechanisms and biological processes involved in carcinogenesis or drug resistance. We employed a titration-based paradigm (quantitative high-throughput screening or qHTS), where all compounds were tested at multiple concentrations for their effect on cell viability. Concentration-response curves (CRCs) were derived directly from the primary screen, and both potency and efficacy values were used to identify compounds with robust bioactivity profiles. We screened the NIH Chemical Genomics Center (NCGC) Pharmaceutical Collection (NPC) and Mechanism Interrogation Plate (MIPE) small molecule collections of approved and investigational compounds against these cell lines; and measured metabolically active cells after 48 hours of compound treatment as a proxy for cell viability.
(§5) Assay Submitter: Nathalia J. Martinez, National Center for Advancing Translational Sciences, National Institutes of Health, Rockville, MD, USA; email: natalia.martinez@nih.gov
(§6) [1] Shen, M et al. Quantitative high-throughput phenotypic screening of pediatric cancer cell lines identifies multiple opportunities for drug repurposing. Oncotarget 2017 Dec 19;9(4):4758-4772. PMID 29435139.
(§7) The cells were obtained from University of North Carolina (UNC), Pediatric Preclinical Testing Program (PPT), and Coriell Institute (CI).
(§8) qHTS cell viability assay:
(§9) Cells were assayed in growth media at a density of 500-1,000 cells/well. Five microliters of cells were dispensed into 1,536-well, white, solid-bottom, TC-treated plates (Greiner Bio One) using a multidrop dispenser and incubated at 37 degrees C, 5% CO2, under a humidified atmosphere for 5 hours. Twenty-three nanoliters of compounds and controls (neutral control DMSO or positive control bortezomib at final concentration of 2.3 µM) were subsequently transferred by Kalypsys pintool. For primary screens, the MIPE collection was tested at 11-point dilutions (final concentrations range from 0.78 nM to 46 µM) and the NPC collection at 8-point dilutions (final concentrations range from 0.59nM to 46 µM). Compounds tested in follow-up screens were assayed at 11-point dilutions. Cells were incubated for 48 hours, followed by addition of 3 uL of CellTiter-Glo (Promega). After a 15 min incubation at room temperature, samples were analyzed for luminescence intensity using a ViewLux High-throughput CCD imager equipped with clear filters.

Assay [7] is described as follows: qHTS of pediatric cancer cell lines to identify multiple opportunities for drug repurposing: Confirmatory screen for BT-12 cells (AID 1347112). Further: nearly all actives have a fitted effect of over 55% in size.
Source text: as §3, §4, §5, §6, §7, §8
as §9, with “0.59 nM” for “0.59nM”, “µL” for “uL”

A short description of assay [8]: qHTS of pediatric cancer cell lines to identify multiple opportunities for drug repurposing: Confirmatory screen for LAN-5 cells (AID 1347113). Further: nearly all actives have a fitted effect of over 65% in size. The procedure, abridged: as §2
Assay [9] can be described thus: qHTS of pediatric cancer cell lines to identify multiple opportunities for drug repurposing: Primary screen for Rh30 cells (AID 1347107). Further: nearly all actives have a fitted effect of over 75% in size. On activity change, negative = cytotoxic: series mostly up to about 46 µM; on the % scale 0 is the no-effect control and ±100 the full control effect. The procedure, abridged: as §2
Assay [10] in a line: qHTS of pediatric cancer cell lines to identify multiple opportunities for drug repurposing: Primary screen for Rh41 cells (AID 1347108). Further: nearly all actives have a fitted effect of over 70% in size.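 On activity change, negative = cytotoxic: series mostly up to about 46 µM; luminescence drop marks cytotoxic hits.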 In short, it runs like this:
as §1

Results filed as inconclusive are left out. Unmarked numbers belong to inactive results. Calls of active or inactive are those of the source. The call rests on the fitted dose curve; in most records, active means well fitted curve in the direction sought with a large enough effect; inconclusive means small, poorly fitted or top-dose-only effect, or another doubt; inactive means no such curve, though single readings can be large; an effect the other way counts as inactive or inconclusive.
Potency means the concentration at half of the fitted maximal effect.

For the compound `[O-][n+]1ccccc1SSc1cccc[n+]1[O-]`, the Potency in assay [1] was 0.338 µM (active); in [2] it was 0.0731 µM (active); in [3], 0.184 µM (active); in [4] it was 11.6 µM (active); in assay [5], 1.15 µM (active); in [6], 0.456 µM (active). The Potency in assay [7] was 3.23 µM (active); in assay [8], 0.288 µM (active).

For the compound `C=CCCCCCCCCC(=O)O`, the Potency result in [1], in [2], in [3], in assay [4], in assay [9] and in assay [10] was “inactive” each time.

In the case of `CCOC(=O)c1ccccc1O`, the Potency entry in [1], in [2], in [3], in assay [4], in [9] and in assay [10] was “inactive” each time. Moreover, the figures for the Potency in assay [5] and in assay [6] were 14.7 µM (active) and 1.65 µM (active), respectively.

Turning to `CCC1C(=O)OCC1Cc1cncn1C` (stereo not drawn), the Potency entry in assay [1], in assay [2], in assay [3], in [4], in assay [9] and in [10] was “inactive” in each case.

Take `CN(C)c1ccc(N=NS(=O)(=O)O)cc1`: the Potency result in [1], in assay [2], in assay [3], in assay [4], in assay [9] and in [10] was “inactive” each time.

For the compound `Nc1cc(-c2ccncc2)c[nH]c1=O`, the Potency result in assay [1], in [2], in assay [3], in assay [4], in assay [9] and in assay [10] was “inactive” in each case.

In the case of `N=C(N)N`, the Potency result in assay [1], in assay [2], in assay [3], in [4], in assay [9] and in [10] was “inactive” each time.

For `O=C(Nc1ccc(C(=O)O)c(O)c1)c1ccccc1`, the Potency result in [1], in [2], in [3], in [4], in assay [9] and in [10] was “inactive” in each case.

Consider `c1ccc2sc(SSc3nc4ccccc4s3)nc2c1`, for which the Potency result in assay [1], in assay [2], in assay [3], in assay [9] and in [10] was “inactive” each time.

For `CCCCC1C(=O)N(c2ccccc2)N(c2ccc(O)cc2)C1=O` (stereo not drawn), the Potency in assay [1] was 11 µM (active); in [2] it was 6.68 µM (active); in assay [3], 21.1 µM (active); in assay [10], 5.96 µM (active). Also, the Potency entry in assay [4] was “inactive”.

On to `CCOc1ccc2nc(S(N)(=O)=O)sc2c1`, for which the Potency result in assay [1], in assay [2], in assay [3], in assay [4], in [9] and in assay [10] was “inactive” each time.

With `COC(=O)c1nc(Cl)c(Cl)nc1N`, the Potency is 0.872 µM (active) in assay [1]; 5.96 µM (active) in [2]; 8.41 µM (active) in assay [3]; 21.1 µM (active) in assay [9]; 3.76 µM (active) in assay [10]; 3.69 µM (active) in assay [5]. Further, the Potency in assay [6] was 1.17 µM (active); in [7] it was 2.08 µM (active); in [8], 3.29 µM (active). The Potency entry in assay [4] is “inactive”.

In the case of `O=C(O)Cc1cccc(-c2cc(CCCCCCc3ccc(O[C@H]4O[C@H](CO)[C@@H](O)[C@H](O)[C@@H]4O)c(-c4cccc(CC(=O)O)c4)c3)ccc2O[C@H]2O[C@H](CO)[C@@H](O)[C@H](O)[C@@H]2O)c1`, the activity change, negative = cytotoxic is 10.4% [at 0.73 µM] in [1]; 16.2% [at 0.597 µM] in assay [2]; -10.3% [at 0.597 µM] in assay [3]; 2.02% [at 0.597 µM] in [4]; 18.7% [at 0.597 µM] in [9]; 21.7% [at 0.597 µM] in [10].

`O=C(O)/C=C\C(=O)O`: the Potency entry in assay [1], in assay [2], in assay [3], in assay [4], in assay [9] and in assay [10] was “inactive” in each case.

With `CC(C(=O)O)c1ccc(C(=O)c2cccs2)cc1` (stereo not drawn), the Potency entry in [1], in assay [2], in assay [3], in assay [4], in [9] and in assay [10] was “inactive” each time.

Turning to `CN(C)c1ccc(C(=C2C=CC(=[N+](C)C)C=C2)c2ccccc2)cc1`, the Potency in assay [1] was 0.0347 µM (active); in assay [2], 0.0596 µM (active); in assay [3], 0.106 µM (active); in assay [4], 23.7 µM (active); in assay [9], 0.473 µM (active); in assay [10], 0.0944 µM (active). The Potency was 0.657 µM (active) in assay [5], 0.369 µM (active) in assay [6], 1.85 µM (active) in [7] and 0.737 µM (active) in assay [8].

As for `N=C1N=C(N)c2cc3ccccc3cc21`, the Potency in assay [1] is 17.8 µM (active); in assay [2], 34.4 µM (active); in assay [3], 24.3 µM (active); in [10], 30.6 µM (active); in assay [5] it was 33.9 µM (active); in [6], 17 µM (active). In addition, the Potency in assay [8] was 38 µM (active).

As for `CC(C(=O)O)c1ccc(C(=O)c2ccccc2)s1` (stereo not drawn), the Potency entry in assay [1], in [2], in [4], in assay [9] and in [10] was “inactive” each time.

With `Cc1[nH]cnc1CN1CCc2c(c3ccccc3n2C)C1=O`, the Potency result in assay [2], in assay [3], in [4], in assay [9] and in assay [10] was “inactive” in each case.
